About 83,000 compounds went through this panel and 20% of them were active in at least one assay; those are over-represented in the sample as a whole.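 48-hour exposure, single concentration, 96-well plates; percent growth endpoint where 0 means no net growth. Active: below 10.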 Values without a mark were called inactive. Activity calls are given as the source filed them.

The experiment concerns MDA-MB-435 melanoma. The experiment is described as follows: NCI-60 one-dose screen, 48 h (100 = growth as untreated, 0 = no growth, -100 = all killed). The note with it: 10 µM unless noted.
Take `COc1ccc2c(c1)C(=O)/C(=C/c1cccc(OCC(=O)c3ccccc3)c1)CC2`: the growth was 41.1%.
For the molecule `NC(=Nc1ccccc1)SCCCCSC(N)=Nc1ccccc1`, the growth was 89.4%.
Turning to `CC/C(=C\c1ccc(N(C)C)cc1)c1ccncc1`, the growth was -6.41% (active).
Regarding `CCOC(=O)c1cc(-c2cccnc2)nc2c(Cl)cc(Cl)cc12`, the growth is 95%.
With `Clc1ccc(-n2cnc3c(Cl)ncnc32)cc1Cl`, the growth is 99.3%.
Regarding `O=C(CSCC(=O)N/N=C/c1ccccc1O)N/N=C\c1ccccc1O`, the growth was 50.9%.
Under `COc1ccc(C(=O)COc2cccc(/C=C3\Oc4ccc5ccccc5c4C3=O)c2)cc1` stands 94.7%; under `CC(=O)NC1(C(=O)O)CCCC1`, 123%; under `CCOC(=O)C1=NN(c2ccc(Cl)cc2)C2C3N(c4ccc(Cl)cc4)N=C(C(=O)OCC)N3c3ccccc3N12` (configuration not stated), 100%.
As for `CC(=O)Oc1ccc(C23c4ccccc4C2(OC(C)=O)c2cc(OC(C)=O)ccc23)cc1` (configuration not stated), the figure is 97.9%.
As for `COc1ccc(/C=C2\NC(=S)NC2=O)cc1`, the figure is 110%; as for `O=C(/C=C/c1ccccc1)CC(c1ccccc1)N1CCOCC1` (configuration not stated), 11.8%; as for `CCn1c2ccccc2c2ccc(C(C)=O)cc21`, 104%.
On to `Cc1ccc(C=C2C(Cl)=C(Cl)C(Cl)=C2Cl)cc1`, for which the growth was -61.9% (active).
Under `Cc1ccccc1NC(=O)c1cc2ccccc2cc1O` stands 28.6%.
As for `c1ccc(-n2nnnc2-c2cccc3ccccc23)cc1`, the figure is -10.5% (active); as for `Nc1ccccc1-c1ccc([N+](=O)[O-])cc1`, 52.4%; as for `c1cnc2ccc3ncccc3c2c1`, 129%.
With `CC(=O)n1c2ccccc2c2ccccc21`, the growth is 106%.
As to `CC1=CC(=O)C(C(C)=Nc2ccccc2Cl)C(=O)O1` (configuration not stated), the growth is 111%.
Regarding `COc1c(O)cc2oc3cc(O)c(CC=C(C)C)c(O)c3c(=O)c2c1C/C=C(\C)CCC=C(C)C`, the growth is 78.4%.
As for `CCOC(=O)c1ccccc1OC(=O)NNc1ccccc1`, the figure is 50%; as for `O=C(/C=C/c1cc2ccccc2[nH]c1=O)c1ccc(O)cc1`, 34.3%; as for `COc1cc(/C=C2\COc3ccc(O)cc3C2=O)cc(OC)c1`, 20.1%.
Under `ClC1=C(Cl)C(Cl)=C(Cl)C1=C/C=C/c1ccccc1` stands -28.5% (active).
For `COc1cccc(CCC2C(=O)CCCC2=O)c1`, the growth was 119%.
`CSc1ncc2ncn(C3OC(CO)C(O)C3O)c2n1` (configuration not stated): the growth is 104%.
Turning to `CN(C)CCCN1c2nc3ccccc3cc2Sc2cc3ccccc3nc21`, the growth was -67% (active).
As for `Cc1c(C)c(N2C(=O)C=CC2=O)c(C)c(C)c1N1C(=O)C=CC1=O`, the figure is 102%; as for `CC12CCC3C(CCC4CC(=O)/C(=C\O)CC43C)C1CCC(=O)O2` (configuration not stated), 110%.
On to `CC(C)C/C(=N\NC(=O)c1ccncc1)c1cc(Cl)ccc1O`, for which the growth was 32.4%.
As for `OC(Cc1cccnc1)c1ccccc1` (configuration not stated), the figure is 110%.
In the case of `Cn1cnc([N+](=O)[O-])c1S(=O)(=O)Oc1ccc(Cl)cc1`, the growth is 78.8%.
`O=C(N1CCC(CN=c2cc3n(-c4ccc(Cl)cc4)c4ccccc4nc-3cc2Nc2ccc(Cl)cc2)CC1)N1CC1`: the growth is -29.4% (active).
As for `CN1COc2ccc3ccccc3c2C1`, the figure is 106%; as for `CCCCCCCC1(C)NC(=O)NC1=O` (configuration not stated), 123%; as for `CC(O)c1nc2c(c(=O)n(C)c(=O)n2C)n1C` (configuration not stated), 111%.

(Values after PubChem BioAssay (NCI).)
